Nrf2 ARE act = qHTS of Nrf2 Activators; AREc32 ARE-luciferase reporter (MCF7-derived line), luminescence, 24 h; Potency, µM (highest dose often 46.1 µM), for the others: top-dose activation, usual class: activators; 410,000 tested, 0.31% active; AID 624171, 2012; note: % of control where 0% means no effect; nearly all actives have a fitted effect of over 65% in size
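Nrf2 activation is followed as ARE-luciferase induction in the AREc32 line after one day of compound treatment; luminescence is read with Steady-Glo.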
ELG1 repair inh = qHTS screen for small molecules that inhibit ELG1-dependent DNA repair in human embryonic kidney (HEK293T) cells expressing luciferase-tagged ELG1. HEK293T ELG1-luciferase reporter, luminescence, 16 h; DNA damage induced by 5-fluorouridine. Potency, µM (top dose mostly 46.1 µM), for inactives: at the highest dose activity change, negative = inhibition, most hits filed as inhibitors. 330,000 tested, 2.3% active. AID 504467, 2011; note: % is set by controls: 0 for no effect and ±100 for the full control effect; nearly all actives have a fitted effect of over 55% in size
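Reporter activity after DNA damage by 5-fluorouridine is monitored. Compound-treated cells incubate 16 hr at 37 °C, then ONE-Glo is added for 30 min before luminescence reading.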
A549 viability = Nrf2 qHTS screen for inhibitors: counterscreen for cytotoxicity; 390,000 tested, 0.16% active; A549 ARE-Fluc cells, CellTiter-Fluor viability, 18-24 h; AID 504648, 2011; Potency, µM (series often up to 46 µM), for the others: top-dose activity change, negative = cytotoxicity, usual class: inhibitors; note: % is set by controls: 0 for no effect and ±100 for the full control effect
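Cytotoxicity counterscreen: CellTiter-Fluor fluorescence was measured in A549 ARE_Fluc cells after 18-24 h of compound exposure in a concentration series. The subsequent BugLite luminescent read reports ARE-luciferase activity.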
Nrf2 inh = Nrf2 qHTS screen for inhibitors | A549 ARE-Fluc reporter, luciferase luminescence, 18-24 h | Potency, µM (titrated, usually from 46 µM), for the others: at the highest dose activity change, negative = inhibition, most hits filed as inhibitors | 360,000 tested, 2.1% active; note: % is set by controls: 0 for no effect and ±100 for the full control effect; nearly all actives have a fitted effect of over 60% in size
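Cells were seeded and rested 2 h, then exposed to compounds for 18-24 h. CellTiter-Fluor was read first as a viability measure. BugLite was added 15 min before the final luminescent read of ARE-luciferase activity in A549 cells.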
An asterisk follows results filed as active; ? = inconclusive; / = not tested or not shown; [ ] = dose if it differs, or a comment. An excerpt weighted towards active compounds, which were near 3.7% of everything screened. Calls come from the whole dose curve; as a rule, active = well fitted curve in the direction sought with a large enough effect; inconclusive = small, poorly fitted or top-dose-only effect, or another doubt; inactive = no such curve, though single readings can be large; an effect the other way counts as inactive or inconclusive. Potency is the fitted concentration of half-maximal effect.

SMILES	Nrf2 ARE act	ELG1 repair inh	A549 viability	Nrf2 inh
Cc1ccc(NC(=O)C2CCN(S(=O)(=O)c3cccc4nonc34)CC2)nc1	0.4%	20.6µM*	-1.4%	-14.3%
COc1cccc(-c2nc(NCC3CCCO3)c3ccccc3n2)c1O (stereo not given)	4.0%	?	-18.0%	?
COc1ccc(-c2[nH]c(-c3ccc(F)cc3)nc2SCC(=O)Nc2ccc(OC)c(OC)c2)cc1	-0.2%	/	?	-17.0%
Cc1ccc(C(=O)NCC(=O)NCCc2ccc(S(N)(=O)=O)cc2)s1	-0.4%	?	-0.9%	12.3%
Cc1cc(-c2ccccc2)nc(N(C)NC(=O)c2c(F)cccc2F)c1S(C)(=O)=O	-0.4%	18.4µM*	1.8%	/
O=C(CSc1nccn1Cc1ccc(F)cc1)Nc1ccc(F)cc1F	-0.1%	23.1µM*	13.0%	-24.3%
O=C1C(NS(=O)(=O)c2cccs2)=C(N2CCN(c3cccc(C(F)(F)F)c3)CC2)C(=O)c2ccccc21	21.5%	?	?	20.6µM*
CCOC(=O)c1c(NC(=O)CN(CC)CC)sc2c1CCN(C(=O)OCC)C2	4.0%	?	-3.8%[1.84 µM]	?
O=C(Nc1ccc2c(c1)CCCN2C(=O)c1cccs1)c1c(F)cccc1F	-0.5%	?	-2.5%	-9.8%
CCOc1ccc(NC(=O)c2c(N)n(C)c(=O)[nH]c2=O)cc1	-0.1%	/	2.3%	-14.5%
N#Cc1cccc(NC(=O)CSc2ccccc2)c1	0.2%	27.6%	10.5%	0.8%
CCc1cc2ccc(OC)cc2nc1SCC(=O)N1CCN(C(=O)c2ccco2)CC1	2.5%	20.6µM*	-2.7%	-29.2%
COc1cccc(NC(=O)CCN2C(=O)C3CC=CCC3C2=O)c1 (stereo not given)	1.5%	?	0.9%	1.0%
COCCNC(=O)c1ccc(-n2c(-c3ccccc3)cc3c2CCC(C)C3)cc1 (stereo not given)	10µM*	/	-1.1%	6.5%
Cc1ccc(CON=C2CCN(c3ncc(C(F)(F)F)cc3Cl)CC2)cc1	-0.2%	1.3%	14.6%	-16.5%
CC1(C)CC(=O)C2=C(C1)N=C1c3ccccc3C(=O)C1C2c1ccc(Cl)cc1 (stereo not given)	0.4%	?	25.9µM*	25.9µM*
CCOC(=O)C(=CNc1ccc(O)c(C(=O)OC)c1)C(=O)OCC	?	/	-3.6%	6.4%
CC(NC(=O)CCCCCCN1C(=O)c2ccccc2C1=O)c1ccc2c(c1)CCCC2 (stereo not given)	-0.5%	23.1µM*	-5.5%	11.8%
COc1ccc(Cl)cc1Nc1nc(-c2sc(NC(=O)c3ccco3)nc2C)cs1	-0.3%	?	-4.5%	9.3%
CCOc1cccc(C(=O)Nc2ccc3oc(-c4cccnc4)nc3c2)c1	-0.1%	18.3µM*	-9.7%	9.2µM*
COC(=O)c1ccc(CNC(=O)Cn2cnc(C(=O)Nc3ccc(C)c(C)c3)n2)cc1	0.2%	?	-1.5%	4.5%
CCOc1ccccc1N1CCN(C2=C(NS(=O)(=O)c3cccs3)C(=O)c3ccccc3C2=O)CC1	25.2%	23.1µM*	?	?
Cc1nc(N2CCOCC2)c2c(C(=O)NCCc3ccccc3)c(C)oc2n1	0.5%	/	3.2%	?
O=C(Nc1ccc(C(F)(F)F)cc1)N1CCN(c2ccnc3cc(Cl)ccc23)CC1	9.6%	?	?	18.4µM*
Cc1ccc(S(=O)(=O)/N=C2/C=C(Sc3ncn[nH]3)C(=O)c3ccccc32)c(C)c1	/	20.6µM*	/	/
SMILES	Nrf2 ARE act	ELG1 repair inh	A549 viability	Nrf2 inh
CCCCOC(=O)C1=C(C)NC(=O)NC1c1cccc([N+](=O)[O-])c1 (stereo not given)	1.4%	6.51µM*	11.3%	-43.8%
COc1nc(N(C)S(=O)(=O)c2ccc(C)cc2)nc(C)c1Br	-0.6%	-8.2%	8.0%	4.11µM*
CC(=O)c1ccc(N2CCN(C(=O)c3ccc(Cn4c(=O)[nH]c5ccccc5c4=O)cc3)CC2)cc1	-0.7%	/	-9.0%	/
COc1ccccc1C(O)c1ncc(-c2cccc(C(F)(F)F)c2)[nH]1 (stereo not given)	0.1%	/	/	/
CCC(C)(C)C1CCC2(CC1)NC(=O)N(CC(=O)N(C)Cc1ccc3c(c1)OCCO3)C2=O (stereo not given)	-0.7%	11.6µM*	-6.4%	?
C=CCOc1ccc(/C=C/C(=O)OCC(=O)NCCCc2ccccc2)cc1	-0.8%	-2.2%	2.4%	10.2%
O=C1CCCN1c1ccc(S(=O)(=O)Oc2ccc(Cl)cc2)cc1[N+](=O)[O-]	0.0%	-10.6%	?	7.31µM*
Cc1ccc(N(C)S(=O)(=O)c2cccc(C(=O)Nc3ccc(N4CCOCC4)cc3)c2)cc1	2.3%	16.4µM*	6.6%	?
O=C(NCCC1=CCCCC1)c1ccc2c(c1)N(Cc1ccc(Cl)cc1)C(=O)c1ccccc1S2(=O)=O	-0.5%	/	-4.4%	14.2%
O=C(CCNC(=O)c1ccc(Br)cc1)NNC(=O)c1ccccc1	2.3%	20.9%	4.3%	-1.7%
CSc1nsc(SC)c1C(=O)N1CCN(S(=O)(=O)c2ccc(C)cc2)C1C (stereo not given)	2.1%	?	6.0%	1.5%
Cc1ccc(CN2CCN(CC(=O)N=Nc3c(O)[nH]c4ccccc34)CC2)cc1	3.2%	8.2µM*	-4.3%	?
Cc1onc(-c2c(F)cccc2Cl)c1C(=O)N1CCN(c2ncc(Br)cn2)CC1	-0.1%	13µM*	13.0%	?
CN(c1ccccc1)S(=O)(=O)c1ccc(C(=O)Nc2nnc(C3CC3)o2)cc1	-0.6%	10.3µM*	?	23.0%
O=S(=O)(NC(=S)c1ccccc1)c1ccccc1	-0.3%	/	1.1%	?
Cc1cc(O)ccc1-c1cc(C(=O)NCc2ccc(F)cc2)[nH]n1	4.5%	/	/	/
COc1ccc(NC(=O)CCNS(=O)(=O)c2ccc3c(c2)CCCC(=O)N3)cc1	-1.3%	/	6.0%	23.6%
O=C(COc1cccnc1[N+](=O)[O-])Nc1c(Cl)cccc1Cl	1.0%	8.8%	3.0%	-28.9%
CCc1nc2c(cnn2-c2ccc(F)cc2)c(=O)n1-c1ccc(N2CCC(C)CC2)cc1	-0.4%	16.4µM*	1.0%	?
COc1ccc(CN(C)C(=O)Cn2cnc3c(NCc4ccccc4)ncnc32)cc1OC	3.0%	?	1.7%	?
COc1cc(OC)c(OC)cc1/C=N/NC(=S)NCC1CCCO1 (stereo not given)	-0.4%	18.4µM*	1.0%	4.3%
COc1c(OC)c(O)c2c(=O)c(O)c(-c3ccccc3)oc2c1OC	0.5%	?	-5.5%	-3.2%
Cc1[nH]c2ccccc2c1/C=N/NC(=O)c1cc(-c2ccccc2)n[nH]1	2.2%	20.6µM*	-14.8%	?
COc1ccc(/C=C/c2c(-c3ccc(OC)cc3)oc(=O)c3cc(OC)c(OC)cc23)cc1	4.5%	5.8µM*	-0.4%	-21.4%
O=C(Nc1ccccn1)c1ccc(CN(c2ccccc2)S(=O)(=O)c2ccccc2)cc1	4.3%	18.3µM*	-1.2%	-19.3%

Screening data as filed in PubChem.
